TDP1 cell CPT: growth inhibition of DT40 Tdp1-/-;hTDP1 cells with camptothecin (screen for TDP1 inhibitors) | 12% of 420,000 active | chicken DT40 Tdp1-/-;hTDP1 cells + 20 nM CPT, ATP luminescence, 48 h | AID 686979 | Potency, µM (titrated, usually from 46.2 µM), actives largely listed as inhibitors; note: nearly all actives have a fitted effect of over 55% in size
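Chicken DT40 Tdp1-/- cells stably complemented with human TDP1 were seeded at 400 cells/well in medium containing 20 nM camptothecin, exposed to pin-transferred compounds, and grown at 37 °C for at least 48 hr. Viability was read as ATP luminescence.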
HT1080 IDH1KD tx: HT-1080 IDH1 knockdown cell toxicity (counter line). Potency, µM (highest dose often 46.1 µM), usual class: cytotoxic. HT-1080 IDH1 knockdown viability, ATP luminescence, 48 h. 2% of 360,000 active. AID 686971
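% activity derives from luminescence (CellTiter-Glo), normalised to DMSO and no-cell wells. HT-1080-IDH1KD cells, 750/well, had 48 h compound exposure at 37 °C.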
HT1080NT lethal: kills 2HG-producing HT-1080-NT fibrosarcoma cells | AID 686970 | 1.6% of 360,000 active | Potency, µM (series often up to 46.1 µM), most hits filed as cytotoxic | HT-1080-NT fibrosarcoma viability, CellTiter-Glo ATP luminescence, 48 h;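 note: NT is the 2HG producing partner of a matched IDH1 knockdown line; nearly all actives have a fitted effect of over 55% in size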
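Luminescent CellTiter-Glo readout after 48 hours of compound exposure at 37 degrees C defined viability of HT-1080-NT cells. Activity was normalized to DMSO wells and cell-free media wells; concentration-response curves were fitted and assigned curve classes.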
TDP1 cell noCPT: qHTS for Inhibitors of human tyrosyl-DNA phosphodiesterase 1 (TDP1): qHTS in cells in absence of CPT | DT40 Tdp1-/- hTDP1 cells, no CPT, ATP luminescence, 48 h | Potency, µM (series often up to 46.2 µM), most hits filed as inhibitors | 15% of 420,000 active; note: nearly all actives have a fitted effect of over 55% in size
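No-CPT arm: Tdp1-/-;hTDP1 DT40 cells (400/well) plus compounds, incubated ≥48 hr at 37 °C. Readout CellTiter-Glo luminescence.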
TGFb SMAD3 inh: inhibitors of TGF-b signaling; HepG2 CAGA-GFP TGF-b/SMAD3 reporter, GFP fluorescence, 18 h; TGF-beta stimulated, 500 pg/mL final; Potency, µM (top dose mostly 46.1 µM), usual class: inhibitors; 1.2% of 410,000 active; note: nearly all actives have a fitted effect of over 65% in size
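HEPG2 CAGA-GFP, 1000 cells/well; 2 h settle, 37 C; cpd via pin tool; TGF-b 500 pg/mL final; 18 h, 37 C; GFP imaging ex488/em500-530; %Activity normalised to -TGF-b and +DMSO controls; CRC fit, curve class.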
HepG2 viability: counter-screen for TGF-b inhibitors: cytotoxicity in HepG2 cells; HepG2 CAGA-GFP viability, ATP luminescence, 18 h; Potency, µM (highest dose often 46.1 µM), most hits filed as cytotoxic; 0.76% of 410,000 active
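CellTiter-Glo luminescence gave cytotoxicity after 18 hours at 37 degrees C. The cells were HepG2 CAGA-GFP in 1% FBS DMEM, stimulated with 500 pg/mL TGF-beta after compound addition. %Activity was normalised to no-cell wells (complete cell-killing) and DMSO (no toxicity), and curves were fitted and classified.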
A number is an active result; - = inactive; ? = inconclusive; . = no result shown; ! = a repeat was not active. Most compounds without a hit are left out; they make up all but 17% or so of the library. Calls come from the whole dose curve; as a rule, active = well fitted curve in the direction sought with a large enough effect; inconclusive = small, poorly fitted or top-dose-only effect, or another doubt; inactive = no such curve, though single readings can be large; an effect the other way counts as inactive or inconclusive.

SMILES	TDP1 cell CPT	HT1080 IDH1KD tx	HT1080NT lethal	TDP1 cell noCPT	TGFb SMAD3 inh	HepG2 viability
COC(=O)C1=C(c2cccc(OC)c2OC)C[C@@H]2CC[C@H]1N2C(=O)N1CCC(O)CC1	-	-	-	-	-	-
O=C(c1ccccc1)C(CN1CCCC1)c1ccccc1 (configuration not stated)	1.8µM	13µM	21µM	1.6µM	?	5.6µM
COC(=O)C1=C(c2cccc(C#N)c2)C[C@@H]2CC[C@H]1N2C(=O)N1CCC(C)CC1	16µM	-	-	23µM	-	-
CC1COC2=C1C(=O)C(=O)c1c2ccc2c1CCCC2(C)C (configuration not stated)	?	.	.	13µM	.	.
CN1CCc2cc(O)cc3c2C1Cc1ccc(O)c(O)c1-3 (configuration not stated)	2.6µM	.	.	2.1µM	.	.
Cc1ccccc1Cn1cccc(C(=O)Nc2nc3ccccc3s2)c1=O	16.4µM	.	.	16.4µM	-	-
O=C(COc1ccc2ccccc2c1)N1CCN(Cc2c[nH]c3ccccc23)CC1	2.06µM	?	-	5.17µM	?	12.6µM
CCCCC[C@H]1CCCCC[C@H](O)C[C@H](O)[C@@H](O)/C=C/C(=O)O1	23.1µM	-	-	20.6µM	.	.
CCOc1cc2c(cc1OCC)-n1cccc1C(c1ccccc1OC)NC2 (configuration not stated)	?	-	-	26µM	-	-
O=C(c1ccco1)N1CCC[C@@]2(CCN(Cc3ccncc3)C2)C1	-	.	.	-	.	.
CCCNC(=O)N1[C@H]2CC[C@@H]1C(C(=O)OC)=C(c1ccc(S(C)(=O)=O)cc1)C2	-	-	-	-	-	-
N[C@@H](Cc1c[nH]c2ccccc12)c1nnc(SCc2ccccc2F)o1	-	-	-	?	-	-
CCN(CCO)CCn1c(Cc2ccccc2)nc2c1c(=O)n(C)c(=O)n2C	-	.	.	-	.	.
CCCC1COC(Cn2cncn2)(c2ccc(Cl)cc2Cl)O1 (configuration not stated)	?	-	-	?	-	-
CN1CC[C@@]2(C)c3cc(O)ccc3N(C)[C@@H]12	5.8µM	?	23.1µM	7.31µM	?	17.8µM!
Cc1ccc(C2N(c3cc(C)on3)C(=O)C3CCCN32)cc1 (configuration not stated)	-	-	-	-	-	-
C#C[C@]1(O)CC[C@H]2[C@@H]3[C@H](O)C[C@H]4C[C@@H](O)CC[C@]4(C)[C@H]3CC[C@@]21C	-	-	-	?	-	-
C#CCOC(C(=O)OCCN(C)C)(c1ccccc1)c1ccccc1	21µM	.	.	12µM	.	.
CCCOc1ccc(C(=O)Nc2ccc(-c3cc4ccccc4oc3=O)c(C)c2)cc1	10µM	.	.	5.2µM	-	-
Cc1cc(N2C(=O)C3CCCN3C2c2ccccc2)no1 (configuration not stated)	-	-	-	-	-	-
COc1cc(-c2nc3ccc(Cl)cn3c2Nc2ccc3c(c2)OCCO3)ccc1O	?	.	.	?	?	-
Cc1cc(OC(=O)c2cccs2)c2c3c(c(=O)oc2c1)CCCC3	18.4µM	-	-	5.17µM	-	-
